Bioassay records: PubChem BioAssay, Broad Institute
Only a selection was taken, and hits are over-represented in it overall.
U2OS ROS induce: ROS inducers in U2OS cancer cells, primary screen, cell-based, H2DCF-DA fluorescence. U2OS ROS induction. ROS induction (% of piperlongumine), % at 10 µM. actives 2% (n = 46,000); in the data active means ROS induction above about 79%, passing the limit was not always enough
Hits are given with their value.

Screening CS(=O)(=O)NN1C(=O)c2ccccc2NC12CCCCC2 returned U2OS ROS induce inactive.
For CCN1/C(=C\C(=S)Nc2ccccc2)Sc2ccccc21 the results were U2OS ROS induce inactive.
Screening COc1ccccc1CN(C)C[C@H]1OCc2cnnn2CCCC(=O)N([C@@H](C)CO)C[C@H]1C returned U2OS ROS induce inactive.
`COC(=O)C(CC#Cc1ccc2c(c1)[C@]1(C(=O)N2)[C@H](C(=O)N2CCc3cc(OC)c(OC)cc3C2)[C@H]2C(=O)O[C@H](c3ccccc3)[C@H](c3ccccc3)N2[C@@H]1c1ccc(OCCO)cc1)C(=O)OC` gave U2OS ROS induce inactive.
For C=CCN1C(=O)[C@]2(O[C@H](CCO)[C@@H]([Si](C)(C)c3ccc(OC)cc3)[C@@H]2C)c2cc(N3CCOC3=O)ccc21 the results were U2OS ROS induce inactive.
For CC(C)(C)c1ccc(-c2nnc(SCC(=O)Nc3ccccc3[N+](=O)[O-])o2)cc1 the results were U2OS ROS induce inactive.
Screening C[C@@H]1CN([C@H](C)CO)C(=O)Cc2cc(NC(=O)Nc3cccc4ccccc34)ccc2O[C@@H]1CN(C)S(=O)(=O)c1cn(C)cn1 returned U2OS ROS induce inactive.
Screening O=C1N(Cc2ccccc2)Cc2ccccc2[C@H]2OC(c3ccc(OCCCO)cc3)=N[C@@]12CCS(=O)(=O)c1ccccc1 returned U2OS ROS induce 243.
`Cc1cc(C(=O)Nc2cccc3c2O[C@@H](CN(C)Cc2ccc(Oc4ccccc4)cc2)[C@H](C)CN([C@H](C)CO)C3=O)n(C)n1` gave U2OS ROS induce 106.
For C[C@H]1CN([C@@H](C)CO)C(=O)Cc2cc(NC(=O)Nc3cccc4ccccc34)ccc2O[C@@H]1CN(C)Cc1ccc(-c2ccccc2)cc1 the results were U2OS ROS induce 132.
For COC(=O)c1c(NC(=O)C2CC(=O)NN2Cc2ccccc2)sc2c1CCC(C)C2 (stereo unspecified) the results were U2OS ROS induce inactive.
`CCN(CC)C(=O)Cn1cc(S(=O)(=O)CC(=O)Nc2ccccc2C(F)(F)F)c2ccccc21` gave U2OS ROS induce inactive.
`COc1cccc(S(=O)(=O)N(C)C[C@@H]2Oc3ncc(Br)cc3C(=O)N([C@H](C)CO)C[C@@H]2C)c1` gave U2OS ROS induce inactive.
For COc1ccc(NC(=O)N(C)C[C@H]2Oc3ccc(NC(=O)CCCN(C)C)cc3C(=O)N([C@@H](C)CO)C[C@@H]2C)cc1 the results were U2OS ROS induce inactive.
Screening C=CCc1c(C)c(C#N)c2nc3ccccc3n2c1NCCc1ccc(OC)c(OC)c1 returned U2OS ROS induce 133.
For C[C@H]1CN([C@@H](C)CO)C(=O)Cc2cc(NC(=O)C3CC3)ccc2O[C@@H]1CN(C)CC1CC1 the results were U2OS ROS induce inactive.
C[C@@H]1CCCCO[C@H](CN(C)Cc2ccc(C(=O)O)cc2)[C@@H](C)CN([C@H](C)CO)C(=O)c2cc(NC(=O)Nc3ccccc3)ccc2O1 was read as U2OS ROS induce inactive.
For O=C(CN1C(=O)c2ccccc2S1(=O)=O)Nc1ccc(Cl)cc1 the results were U2OS ROS induce inactive.
Screening C[C@@H]1CN([C@H](C)CO)C(=O)CCCn2cc(nn2)CO[C@@H]1CN(C)S(=O)(=O)c1ccccc1C#N returned U2OS ROS induce inactive.
For COc1ccc(CCNC(=S)Nc2c(C)nn(C)c2C)cc1OC the results were U2OS ROS induce inactive.
`CNC[C@@H]1Oc2ccc(NC(=O)Nc3ccc(OC)cc3)cc2C(=O)N([C@@H](C)CO)C[C@@H]1C` gave U2OS ROS induce inactive.
For COc1ccccc1CN(C)C[C@@H]1OCc2cnnn2CCCC(=O)N([C@H](C)CO)C[C@H]1C the results were U2OS ROS induce inactive.
`COC(=O)COc1ccc2c(=O)c(Oc3ccc(OC)cc3)coc2c1` gave U2OS ROS induce inactive.
Screening C[C@H]1CN([C@@H](C)CO)C(=O)Cc2cc(NC(=O)CCN3CCOCC3)ccc2O[C@@H]1CN(C)Cc1ccncc1 returned U2OS ROS induce inactive.
Screening C/C=C(C)\C=N\NC(=O)CCCCC(=O)NO returned U2OS ROS induce inactive.
`COCCOC(=O)N1C(=O)[C@@]2(c3cc(C#Cc4ccc(OC)cc4)ccc31)[C@H](C(=O)NC[C@H](O)c1ccccc1)[C@H]1C(=O)O[C@H](c3ccccc3)[C@H](c3ccccc3)N1[C@@H]2c1ccc(OCCO)cc1` gave U2OS ROS induce inactive.
Screening COc1ccc([Si](C)(C)[C@H]2[C@H](CCn3cc(CCO)nn3)O[C@@]3(C(=O)N(Cc4cccc(N5CCC5=O)c4)c4ccccc43)[C@@H]2C)cc1 returned U2OS ROS induce 109.
Screening CC(C)(C)C1CCC2(CC1)C(C#N)C2(C#N)C(=O)c1ccccc1 (stereo unspecified) returned U2OS ROS induce 159.
Screening C[C@H]1CN([C@@H](C)CO)C(=O)c2cc(NC(=O)NC3CCCCC3)ccc2O[C@@H]1CN(C)Cc1ccc(-c2ccccc2)cc1 returned U2OS ROS induce 137.
CCCCc1c(C)c(C#N)c2nc3ccccc3n2c1NCCN1CCOCC1 was read as U2OS ROS induce 96.
Screening COc1ccc(NC(=O)O[C@H]2[C@@H]3OC(=O)[C@H](Cc4ccccc4)C/C=C/C[C@@H](Cc4ccccc4)C(=O)O[C@H]3[C@@H](OC)O[C@@H]2CO)cc1 returned U2OS ROS induce inactive.
`COc1cccc(OC)c1C(=O)NC(=S)NCc1cccnc1` gave U2OS ROS induce inactive.
`CCOC(=O)CCCn1c(=O)c2cccn2c2ccccc21` gave U2OS ROS induce inactive.
`CC(=O)C(O)(C(=O)OCc1ccc(O[C@@H]2O[C@H](CO)[C@@H](O)[C@H](O)[C@H]2O)cc1)C(C)C` (stereo partly specified) gave U2OS ROS induce inactive.
`CNC(=O)CS(=O)(=O)c1cn(CC(=O)N2CCCC2)c2ccccc12` gave U2OS ROS induce inactive.
Cc1noc(C)c1S(=O)(=O)Nc1ccc2c(c1)CC(=O)N([C@@H](C)CO)C[C@H](C)[C@@H](CN(C)C(=O)Nc1ccc3c(c1)OCO3)O2 was read as U2OS ROS induce inactive.
For COc1ccc(NC(=O)N(C)C[C@@H]2OCCCC[C@@H](C)Oc3ccc(NC(=O)c4ccncc4)cc3C(=O)N([C@H](C)CO)C[C@@H]2C)cc1 the results were U2OS ROS induce inactive.
For O=C(c1ccccc1)N1Cc2ccccc2[C@H]2OC(c3ccc(OCCCO)cc3)=N[C@@]2(Cc2ccccc2)C1=O the results were U2OS ROS induce inactive.
